The text below walks through data of publication PMC7862700, “An all-to-all approach to the identification of sequence-specific readers for epigenetic DNA modifications on cytosine”.

Holding throughout (assay): DAPPL (digital affinity profiling via proximity ligation, sequencing); 10 mM Tris-HCl pH 7.5, 50 mM NaCl, 1 mM DTT, 4% glycerol, room temperature, 30 min; GST-TFs on glutathione beads, 16-mer random dsDNA library, 0.1% formaldehyde crosslink after washing; high values mean tight binding
Holding throughout (conditions): protein: recombinant; tags: N-terminal GST; dsDNA, one strand shown

Assay [1] deals with T1, FLI1 (Homo sapiens, UniProt Q01543 1-452).
T1 sequence: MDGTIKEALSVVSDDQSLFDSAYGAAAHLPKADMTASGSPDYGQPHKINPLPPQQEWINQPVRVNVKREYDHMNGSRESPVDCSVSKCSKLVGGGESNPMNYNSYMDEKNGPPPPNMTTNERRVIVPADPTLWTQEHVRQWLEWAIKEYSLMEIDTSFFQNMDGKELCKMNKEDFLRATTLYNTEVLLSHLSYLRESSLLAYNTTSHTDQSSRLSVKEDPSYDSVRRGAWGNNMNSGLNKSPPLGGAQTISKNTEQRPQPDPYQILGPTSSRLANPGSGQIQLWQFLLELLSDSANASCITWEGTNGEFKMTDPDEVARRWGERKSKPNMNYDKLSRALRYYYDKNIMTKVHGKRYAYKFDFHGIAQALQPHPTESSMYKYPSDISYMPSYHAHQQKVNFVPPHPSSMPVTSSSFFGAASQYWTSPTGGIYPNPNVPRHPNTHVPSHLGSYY
The procedure, abridged: (§1)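 Human transcription factors fused to GST were expressed in yeast, captured on glutathione beads, given DNA barcodes and pooled with a GST-only negative control. Pools were incubated with 200 nmole of a 16-mer random double-stranded DNA library in Tris/NaCl/DTT/glycerol buffer at room temperature for 30 min. They were then washed, crosslinked with 0.1% formaldehyde, proximity-ligated (BsaI/T4 ligase, 1 h, 37 °C), PCR-amplified and sequenced on an Illumina NextSeq500. Binding signal is each 6-mer's read frequency for a factor divided by its frequency for the GST control.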

For assay [2], the target named is T2, ELK1 (Homo sapiens, UniProt P19419 1-428).
T2 sequence: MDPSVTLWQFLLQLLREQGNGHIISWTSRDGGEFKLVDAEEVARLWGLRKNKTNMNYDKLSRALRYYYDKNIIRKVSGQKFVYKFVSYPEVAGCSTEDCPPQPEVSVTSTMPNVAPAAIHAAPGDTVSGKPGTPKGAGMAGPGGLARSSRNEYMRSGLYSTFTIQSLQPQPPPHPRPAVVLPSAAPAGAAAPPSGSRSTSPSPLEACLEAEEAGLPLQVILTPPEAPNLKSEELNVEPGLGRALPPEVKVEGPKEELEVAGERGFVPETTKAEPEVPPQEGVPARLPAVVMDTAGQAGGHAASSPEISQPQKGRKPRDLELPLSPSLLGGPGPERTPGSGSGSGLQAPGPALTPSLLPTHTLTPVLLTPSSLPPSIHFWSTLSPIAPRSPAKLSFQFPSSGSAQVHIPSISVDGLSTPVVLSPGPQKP
The method, boiled down:
as §1

Assay [3] deals with T3, GABPA (Homo sapiens, UniProt Q06546 1-454).
T3 sequence: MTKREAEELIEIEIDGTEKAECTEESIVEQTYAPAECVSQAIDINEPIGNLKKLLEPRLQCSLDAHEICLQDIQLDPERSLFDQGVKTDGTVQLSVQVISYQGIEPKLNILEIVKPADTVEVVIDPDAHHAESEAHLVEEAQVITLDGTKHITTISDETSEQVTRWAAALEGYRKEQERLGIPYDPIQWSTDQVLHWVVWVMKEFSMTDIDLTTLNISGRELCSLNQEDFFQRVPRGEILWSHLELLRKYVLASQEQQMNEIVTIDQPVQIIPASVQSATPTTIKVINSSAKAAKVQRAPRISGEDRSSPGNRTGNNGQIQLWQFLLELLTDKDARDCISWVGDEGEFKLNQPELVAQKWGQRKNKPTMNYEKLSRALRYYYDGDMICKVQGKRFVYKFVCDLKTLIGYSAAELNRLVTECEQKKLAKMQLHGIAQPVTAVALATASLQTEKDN
The procedure, abridged: as §1

For assay [4], the target named is T4, ERG (Homo sapiens, UniProt P11308 1-479).
T4 sequence: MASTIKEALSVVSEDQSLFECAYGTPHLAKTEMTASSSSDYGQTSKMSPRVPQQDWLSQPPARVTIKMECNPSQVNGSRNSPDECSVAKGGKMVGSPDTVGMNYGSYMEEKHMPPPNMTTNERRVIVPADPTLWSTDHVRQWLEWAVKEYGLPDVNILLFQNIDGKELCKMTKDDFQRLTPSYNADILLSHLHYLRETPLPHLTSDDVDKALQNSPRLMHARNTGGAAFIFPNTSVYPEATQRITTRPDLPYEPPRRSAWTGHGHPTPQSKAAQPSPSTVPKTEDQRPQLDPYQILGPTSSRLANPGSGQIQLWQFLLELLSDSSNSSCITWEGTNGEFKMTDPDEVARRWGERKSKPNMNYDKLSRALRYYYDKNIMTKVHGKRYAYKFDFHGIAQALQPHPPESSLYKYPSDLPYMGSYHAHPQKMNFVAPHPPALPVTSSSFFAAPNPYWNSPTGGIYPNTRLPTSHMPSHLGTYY
The method, boiled down:
as §1

Assay [5] deals with ELF1 (Homo sapiens, UniProt P32519 1-619). The procedure, abridged: as §1
Assay [6] has as its target T5, EHF (Homo sapiens, UniProt Q9NZC4 1-300).
T5 sequence: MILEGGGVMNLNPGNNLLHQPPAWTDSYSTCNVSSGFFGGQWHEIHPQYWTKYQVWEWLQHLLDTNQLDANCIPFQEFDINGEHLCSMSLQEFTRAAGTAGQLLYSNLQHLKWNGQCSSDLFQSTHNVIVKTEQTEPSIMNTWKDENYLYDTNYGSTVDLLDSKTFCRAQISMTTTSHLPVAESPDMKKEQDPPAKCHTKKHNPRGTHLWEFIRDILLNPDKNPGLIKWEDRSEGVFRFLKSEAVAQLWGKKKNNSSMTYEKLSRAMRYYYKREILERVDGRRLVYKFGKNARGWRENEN
The method, boiled down:
as §1

Assay [7] has as its target SPI1 (Homo sapiens, UniProt P17947 1-270). The procedure, abridged: as §1
Assay [8] has as its target SPIB (Homo sapiens, UniProt Q01892 1-262). The procedure, abridged: as §1
Assay [9] addresses T6, ELK3 (Homo sapiens, UniProt P41970 1-407).
T6 sequence: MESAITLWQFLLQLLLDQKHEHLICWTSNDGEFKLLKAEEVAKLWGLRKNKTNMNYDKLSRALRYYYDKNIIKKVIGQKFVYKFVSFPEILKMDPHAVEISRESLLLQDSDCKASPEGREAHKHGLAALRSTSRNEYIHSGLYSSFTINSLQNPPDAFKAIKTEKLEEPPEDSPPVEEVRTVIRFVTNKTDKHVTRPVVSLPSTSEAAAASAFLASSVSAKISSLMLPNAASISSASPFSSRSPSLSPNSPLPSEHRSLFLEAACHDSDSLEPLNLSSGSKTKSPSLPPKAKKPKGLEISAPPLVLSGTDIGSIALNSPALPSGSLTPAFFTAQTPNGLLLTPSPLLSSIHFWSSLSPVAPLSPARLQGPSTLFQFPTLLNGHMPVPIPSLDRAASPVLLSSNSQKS
The procedure, abridged: as §1

Chain of ELF1 (P32519 whole entry): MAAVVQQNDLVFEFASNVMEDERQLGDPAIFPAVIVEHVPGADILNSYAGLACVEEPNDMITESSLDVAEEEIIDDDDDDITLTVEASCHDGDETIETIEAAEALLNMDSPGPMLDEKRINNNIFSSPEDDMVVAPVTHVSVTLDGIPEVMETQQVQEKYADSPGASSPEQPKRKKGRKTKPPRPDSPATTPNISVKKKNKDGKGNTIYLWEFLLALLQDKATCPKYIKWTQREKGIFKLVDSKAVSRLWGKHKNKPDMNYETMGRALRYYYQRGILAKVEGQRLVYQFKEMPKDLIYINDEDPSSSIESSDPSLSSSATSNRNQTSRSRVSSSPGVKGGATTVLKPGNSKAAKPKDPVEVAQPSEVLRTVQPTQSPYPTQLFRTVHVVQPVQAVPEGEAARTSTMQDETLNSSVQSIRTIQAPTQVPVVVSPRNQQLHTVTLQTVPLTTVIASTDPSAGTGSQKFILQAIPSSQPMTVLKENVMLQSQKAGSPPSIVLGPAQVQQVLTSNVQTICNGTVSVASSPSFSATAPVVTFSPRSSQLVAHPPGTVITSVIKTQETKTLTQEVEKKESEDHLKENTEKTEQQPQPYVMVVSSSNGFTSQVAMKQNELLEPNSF
Chain of SPIB (Q01892 whole entry): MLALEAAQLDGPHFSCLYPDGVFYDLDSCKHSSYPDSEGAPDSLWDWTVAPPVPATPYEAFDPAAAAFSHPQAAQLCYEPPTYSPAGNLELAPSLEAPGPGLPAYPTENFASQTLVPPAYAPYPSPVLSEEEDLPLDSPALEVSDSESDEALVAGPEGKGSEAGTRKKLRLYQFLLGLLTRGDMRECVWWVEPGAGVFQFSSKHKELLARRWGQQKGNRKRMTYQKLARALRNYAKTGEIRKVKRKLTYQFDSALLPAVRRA

As for TTAGCG, the binding signal in [1] was 1.05 fold enrichment (6-mer frequency, TF over GST control); in [2], 1.04 fold enrichment (6-mer frequency, TF over GST control); in assay [3], 1.03 fold enrichment (6-mer frequency, TF over GST control); in assay [4] it was 1.05 fold enrichment (6-mer frequency, TF over GST control); in assay [5], 1.09 fold enrichment (6-mer frequency, TF over GST control); in [6], 1.06 fold enrichment (6-mer frequency, TF over GST control). Besides, the binding signal in assay [7] is 1 fold enrichment (6-mer frequency, TF over GST control); in assay [8], 1.13 fold enrichment (6-mer frequency, TF over GST control).

TGGGTT: the binding signal in assay [1] is 1.17 fold enrichment (6-mer frequency, TF over GST control); in assay [2] it was 1.11 fold enrichment (6-mer frequency, TF over GST control); in assay [3], 1.18 fold enrichment (6-mer frequency, TF over GST control); in assay [4], 1.1 fold enrichment (6-mer frequency, TF over GST control); in assay [5], 1.1 fold enrichment (6-mer frequency, TF over GST control); in assay [6], 1.18 fold enrichment (6-mer frequency, TF over GST control). The binding signal in [7] was 1.01 fold enrichment (6-mer frequency, TF over GST control); in assay [8] it was 1.02 fold enrichment (6-mer frequency, TF over GST control); in assay [9] it was 1.01 fold enrichment (6-mer frequency, TF over GST control).

For GGCCTC, the binding signal in assay [1] is 1.25 fold enrichment (6-mer frequency, TF over GST control); in assay [2], 1.2 fold enrichment (6-mer frequency, TF over GST control); in [3] it was 1.26 fold enrichment (6-mer frequency, TF over GST control); in [4], 1.19 fold enrichment (6-mer frequency, TF over GST control); in assay [5], 1.17 fold enrichment (6-mer frequency, TF over GST control); in [6], 1.21 fold enrichment (6-mer frequency, TF over GST control). For the same sequence, the binding signal in assay [7] was 1.11 fold enrichment (6-mer frequency, TF over GST control); in [8] it was 1.18 fold enrichment (6-mer frequency, TF over GST control); in assay [9] it was 1.1 fold enrichment (6-mer frequency, TF over GST control).

For ACGCTG, the binding signal was 1.14 fold enrichment (6-mer frequency, TF over GST control) in assay [1]; 1.19 fold enrichment (6-mer frequency, TF over GST control) in assay [2]; 1.23 fold enrichment (6-mer frequency, TF over GST control) in assay [3]; 1.18 fold enrichment (6-mer frequency, TF over GST control) in assay [4]; 1.19 fold enrichment (6-mer frequency, TF over GST control) in [5]; 1.23 fold enrichment (6-mer frequency, TF over GST control) in assay [6]. Also, the binding signal in [7] was 1.11 fold enrichment (6-mer frequency, TF over GST control); in assay [8], 1.05 fold enrichment (6-mer frequency, TF over GST control).

With GGAAGC, the binding signal in assay [1] is 1.5 fold enrichment (6-mer frequency, TF over GST control); in [2], 1.64 fold enrichment (6-mer frequency, TF over GST control); in [3] it was 1.45 fold enrichment (6-mer frequency, TF over GST control); in assay [4] it was 1.85 fold enrichment (6-mer frequency, TF over GST control); in [5] it was 1.39 fold enrichment (6-mer frequency, TF over GST control); in [6], 1.68 fold enrichment (6-mer frequency, TF over GST control). The binding signal was 1.74 fold enrichment (6-mer frequency, TF over GST control) in assay [7]; 1.63 fold enrichment (6-mer frequency, TF over GST control) in assay [8]; 1.77 fold enrichment (6-mer frequency, TF over GST control) in [9].

On to ATATGT, for which the binding signal in assay [1] was 1.09 fold enrichment (6-mer frequency, TF over GST control); in assay [2] it was 1.08 fold enrichment (6-mer frequency, TF over GST control); in [3], 1.16 fold enrichment (6-mer frequency, TF over GST control); in [4], 1.1 fold enrichment (6-mer frequency, TF over GST control); in assay [5] it was 1.2 fold enrichment (6-mer frequency, TF over GST control); in [6], 1.13 fold enrichment (6-mer frequency, TF over GST control). In addition, the binding signal in [7] is 1.09 fold enrichment (6-mer frequency, TF over GST control); in assay [8], 1.18 fold enrichment (6-mer frequency, TF over GST control); in assay [9], 1.14 fold enrichment (6-mer frequency, TF over GST control).

As to ATTCAA, the binding signal in assay [1] was 1.26 fold enrichment (6-mer frequency, TF over GST control); in assay [2], 1.34 fold enrichment (6-mer frequency, TF over GST control); in [3], 1.4 fold enrichment (6-mer frequency, TF over GST control); in assay [4], 1.36 fold enrichment (6-mer frequency, TF over GST control); in [5], 1.39 fold enrichment (6-mer frequency, TF over GST control); in assay [6], 1.41 fold enrichment (6-mer frequency, TF over GST control). The binding signal in [7] was 1.31 fold enrichment (6-mer frequency, TF over GST control); in assay [8], 1.34 fold enrichment (6-mer frequency, TF over GST control); in [9] it was 1.39 fold enrichment (6-mer frequency, TF over GST control).
